In the supplement of paper PMC9177965:
Values joined by “and” are separate entries in the source; they are usually repeats but may differ in a detail not shown here. Equal values may be shown once.

test system: HT29 RNF43 G659fs (RNF43 659mut, CRISPR-edited); experiment: cell viability activity relative to DMSO (negative = inhibition); higher = more viable cells (less growth inhibition); settings: 5 µM; 96 h
Description: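 Broad Repurposing Library primary screen at a single dose of 5 uM. HT29 sg-Ctrl and HT29 RNF43 G659fs CRISPR-edited isogenic cells were seeded at 2500 cells/well in 384-well plates in duplicate and treated for 96 h. Viability was read by CellTiter-Glo and reported as % activity relative to DMSO, with MG132 as the positive control (negative = growth inhibition).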

| Compound | cell viability activity |
| --- | --- |
| CC[C@@H](C)Nc1cc(C(=O)N[C@H]2C[C@H]3CC[C@@H](C2)N3c2ccc(C(=O)C3CC3)cn2)c(C)cc1C(N)=O | -85.8% |
| COc1ccc(-c2cc3c(C)nc(N)nc3n([C@H]3CC[C@H](OCCO)CC3)c2=O)cn1 | -94% |
| C/C(=N/Nc1nnc2c(n1)[nH]c1c(C)cccc12)c1ccccn1 | -87.6% |
| COc1ccc(S(=O)(=O)Nc2cccnc2Nc2ccc(O)cc2)cc1 | -63.9% |
| CCn1c(=O)c(-c2cc[nH]n2)cc2c(C)nc(N)nc21 | -54.4% |
| CC(C)N1CCN(c2ccc(OC[C@@H]3CO[C@@](Cn4cncn4)(c4ccc(Cl)cc4Cl)O3)cc2)CC1 | -68% |
| CC(C)(O)C(=O)N1CCN(c2ccc(C(F)(F)F)c(C3=C(c4c[nH]c5ccccc45)C(=O)NC3=O)c2)CC1 | -43.1% |
| Cc1cc(O)c(-c2ccc([C@@H](C)CN)cc2)c2c1[nH]c(=O)c1sccc12 | -92.6% |
| CCCCCCCCCCCCCCCC[N+](C)(C)Cc1ccccc1 | -46.6% |
| N[C@@H](Cn1ccc(=O)n(Cc2ccccc2C(=O)O)c1=O)C(=O)O | -36.8% |
| COc1cc(OCc2cccc(-c3ccccc3)c2C)cc(OC)c1CN1CCCC[C@H]1C(=O)O | -24.2% |
| CCNC(=O)C#Cc1ccc2c(C(=Nc3ccc(CN(C)C)cc3)c3ccccc3)c(O)[nH]c2c1 | -98.3% |
| COc1cccc2c1C(=O)c1c(O)c3c(c(O)c1C2=O)C[C@@](O)(C(C)=O)C[C@@H]3O[C@H]1C[C@H](N)[C@H](O)[C@H](C)O1 | -97.7% and -94% and -93.6% |
| COc1cc2ncnc(Sc3nnc(C)s3)c2cc1OC | -29.5% |
| CCc1cnn2c(NCc3ccc[n+]([O-])c3)cc(N3CCCC[C@H]3CCO)nc12 | -88.2% |
| Nc1ccn([C@@H]2O[C@H](CO)[C@@H](O)C2(F)F)c(=O)n1 | -63.6% |
| CCc1nc(C(N)=O)c(Nc2ccc(N3CCC(N4CCN(C)CC4)CC3)c(OC)c2)nc1NC1CCOCC1 | -46.8% |
| COCCOc1ccc2c(c1)ncn2-c1ccc2cccc(N3CCC(N)CC3)c2n1 | -93.4% |
| C[C@@H](Oc1ccc2[nH]nc(/C=C/c3cnn(CCO)c3)c2c1)c1c(Cl)cncc1Cl | -87.9% |
| Clc1ccc(NN=C(c2ccccc2)c2ccccn2)nc1 | -70.7% |

| Compound | cell viability activity |
| --- | --- |
| C=CCCCCCCCCC(=O)O | -66.5% |
| COc1cc(-c2ncn(/C=C/C(=O)OC(C)C)n2)cc(C(F)(F)F)c1 | -69.7% |
| COC(=O)Nc1ccc(-c2nc(N3CCOCC3)c3cnn(C4CCN(C(=O)OC)CC4)c3n2)cc1 | -50% |
| COc1ccc2c(c1)c(C1=C(c3c[nH]c4ccccc34)C(=O)NC1=O)cn2CCCN(C)C | -75.2% |
| CCCC[C@H](NC(C)=O)C(=O)N[C@H]1CC(=O)NCCCC[C@@H](C(=O)O)NC(=O)[C@H](Cc2c[nH]c3ccccc23)NC(=O)[C@H](CCCNC(=N)N)NC(=O)[C@@H](Cc2ccccc2)NC(=O)[C@H](Cc2c[nH]cn2)NC1=O | -42.1% |
| Cc1ccccc1CN1C(=O)C2=C(CCN(Cc3ccccc3)C2)N2CCN=C12 | -72.9% |
| C[C@H](Nc1cc(-c2cnn(C)c2)cc(Nc2cnccn2)n1)c1ccc(F)cc1 | -46.9% |
| COc1cc(/C=C/C(=O)CC(=O)/C=C/c2ccc(O)c(OC)c2)ccc1O | -87.7% |
| CCN(CC)CCOCCOC(=O)C(CC)(CC)c1ccccc1 | -31% |
| CNCCn1c(=O)c2cc(OC)c(OC)cc2c2cnc3cc4c(cc3c21)OCO4 | -81.7% |
| CN(C)CCCCC(=O)Nc1ccc(NC(=S)NC(=O)c2ccc(C(C)(C)C)cc2)cc1 | -85.9% |
| Cn1cc(-c2ccc(S(=O)(=O)n3ccc(/C=C/C(=O)Nc4ccccc4N)c3)cc2)cn1 | -62.6% |
| CC(C)n1nc(-c2ccc3oc(N)nc3c2)c2c(N)ncnc21 | -74.9% |
| O=c1[nH]cc(F)c(=O)[nH]1 | -32.3% |
| Cc1ccc(C(=O)Nc2ccc(CN3CCN(C)CC3)c(C(F)(F)F)c2)cc1C#Cc1cnc2cccnn12 | -86.7% |
| CCCCCCCC(=O)N[C@H](CN1CCCC1)[C@H](O)c1ccc2c(c1)OCCO2 | -40.1% |
| CCOc1cc2ncc(C#N)c(Nc3ccc(OCc4ccccn4)c(Cl)c3)c2cc1NC(=O)/C=C/CN(C)C | -50.3% |
| CN1CC[C@@H](c2c(O)cc(O)c3c(=O)cc(-c4ccccc4Cl)oc23)[C@@H]1CO | -90.1% |
| CCCOc1ccc2[nH]c(NC(=O)OC)nc2c1 | -69.6% |
| Cc1[nH]c2ccccc2c1CCNCc1ccc(/C=C/C(=O)NO)cc1 | -99.3% |
